Compounds without any hit were thinned out: in the full panel of roughly 79,000, 15% have a hit. Unmarked numbers belong to inactive results. Activity calls are given as the source filed them. Rule as the data show it: active = growth inhibition above about 70%; inactive = the rest.

Experiment [1] in a line: NCI Yeast Anticancer Drug Screen. Data for the rad50 strain (AID 155).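 Also: 0% = growth of vehicle-only cultures of the same strain.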 To be noted: S. cerevisiae rad50 strain growth inhibition; at 50.0 µM; active compounds read high. Put shortly: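 Growth of the mutant yeast was measured after compound exposure and referenced to vehicle-treated cultures.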
A short description of experiment [2]: NCI Yeast Anticancer Drug Screen. Data for the mec2-1 strain (AID 157). Particulars: S. cerevisiae mec2-1 strain, at 50.0 µM, active compounds read high. Put shortly:
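Each compound was tested on mec2-1 yeast, a strain altered in DNA damage repair or cell cycle control. Growth inhibition is reported relative to vehicle.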

The nature of experiment [3]: NCI Yeast Anticancer Drug Screen. Data for the sgs1 mgt1 strain (AID 161).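 Also: 0% = growth of cultures given vehicle only.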 Particulars: S. cerevisiae sgs1 mgt1 strain, at 50.0 µM, active compounds read high. Put shortly: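 Inhibition of yeast growth, normalised to vehicle-treated controls, is reported for a strain bearing genetic alterations in DNA damage repair.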
Experiment [4] is described as follows: NCI Yeast Anticancer Drug Screen. Data for the cln2 rad14 strain (AID 165).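 Also: 0% = growth equal to vehicle treated cultures.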 Particulars: S. cerevisiae cln2 rad14 strain, at 50.0 µM, active compounds read high. A digest of the protocol:
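Test compounds were added to cln2 rad14 yeast cultures; inhibition of growth was then determined by comparison with vehicle treatment.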

Experiment [5] is described as follows: NCI Yeast Anticancer Drug Screen. Data for the bub3 strain (AID 167). To be noted: S. cerevisiae bub3 mutant strain, at 50.0 µM, active compounds read high. A digest of the protocol: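 Whole-cell yeast assay. The mutant strain was incubated with compounds, and growth inhibition was determined by comparison with vehicle-treated cells.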
Experiment [6] in a line: NCI Yeast Anticancer Drug Screen. Data for the mlh1 rad18 strain (AID 175). Particulars: S. cerevisiae mlh1 rad18 strain growth inhibition; at 50.0 µM; active compounds read high. A digest of the protocol:
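Inhibition values reflect reduced growth of mutant yeast versus vehicle-treated controls following compound exposure; the mutations affect DNA damage repair.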

In the case of `OCC1OC(OC2CC3C(OC4OC(CO)C(O)C(O)C4O)CC(O)CC3OC2c2ccc(O)cc2)C(O)C(O)C1O` (centres undefined), the growth inhibition was 18.1% in experiment [1]; 16.2% in experiment [2]; 21% in experiment [3]; 14.5% in experiment [4]; 11.8% in experiment [5]; 16.1% in experiment [6].
`COC(=O)COC(=O)C1C(C(N)=O)N(CC(=O)OC)CCN1CC(=O)OC` (centres undefined): the growth inhibition is 0.2% in experiment [1]; -0.9% in experiment [2]; -27.4% in experiment [3]; -7.35% in experiment [4]; -3.9% in experiment [5]; -5.95% in experiment [6].
As for `O=C(O)CCC(=O)Oc1ccccc1`, the growth inhibition in experiment [1] is -17.6%; in experiment [2] it was 11.2%; in experiment [3], 13.2%; in experiment [4], 31.6%; in experiment [5], 9.6%; in experiment [6], 44.5%.
Regarding `CCOc1ccc2nc3cc(I)ccc3c(N)c2c1`, the growth inhibition is 8.15% in experiment [1]; -24.2% in experiment [2]; 14.6% in experiment [3]; -10.3% in experiment [4]; -0.05% in experiment [5]; 27.1% in experiment [6].
In the case of `COc1c(O)ccc(/C=N/NC(=S)NCOCCOC(C)=O)c1OC`, the growth inhibition was 0.85% in experiment [1]; -3.8% in experiment [2]; 1.7% in experiment [3]; 21.9% in experiment [4]; 9.95% in experiment [5]; -10.6% in experiment [6].
Turning to `CC1CCC(O)(C(C)(C(=O)O)c2ccccc2)CC1` (centres undefined), the growth inhibition is -19.7% in experiment [1]; -16.8% in experiment [2]; -5.65% in experiment [3]; -35.6% in experiment [4]; -54.8% in experiment [5]; -8.45% in experiment [6].
For the compound `CSc1nc(NC2OC(COC(C)=O)C(OC(C)=O)C(OC(C)=O)C2OC(C)=O)c(-c2csc(N)n2)c(=O)n1C` (centres undefined), the growth inhibition was -6.8% in experiment [1]; -38% in experiment [2]; -22.4% in experiment [3]; 10.2% in experiment [4]; -8.15% in experiment [5]; 13.3% in experiment [6].
`CC(O)c1cccc(NC(=O)NC(C)(C)C)c1` (centres undefined): the growth inhibition in experiment [1] is 0.6%; in experiment [2], 3.05%; in experiment [3], -5%; in experiment [4] it was -74%; in experiment [5], 10.8%; in experiment [6], -6%.
With `CC(C)N(C(=O)C12C3C4C5(C#N)C3C1(C#N)C5C42C#N)C(C)C` (centres undefined), the growth inhibition is -10.4% in experiment [1]; -9.9% in experiment [2]; -21.8% in experiment [3]; 1.5% in experiment [4]; -0.7% in experiment [5]; -27.4% in experiment [6].
`CCN(CC)CCN(C(=S)Nc1ccccc1)c1ccccc1`: the growth inhibition in experiment [1] is 5%; in experiment [2] it was 28.1%; in experiment [3], 17.6%; in experiment [4] it was -10.1%; in experiment [5] it was 9.5%; in experiment [6] it was 27.4%.
As to `COc1ccc(CCNC(=O)c2ccc(CSc3ccc(Cl)cc3)o2)cc1OC`, the growth inhibition in experiment [1] is 34.5%; in experiment [2] it was 24.1%; in experiment [3] it was 37.6%; in experiment [4], 50.5%; in experiment [5], 42.8%; in experiment [6] it was 25.1%.
Turning to `CC1(C)C(=O)C(=Cc2ccco2)C1=O`, the growth inhibition in experiment [1] is -18.9%; in experiment [2], 0.85%; in experiment [3], -23.4%; in experiment [4] it was 3.2%; in experiment [5], -14.2%; in experiment [6], 13%.
On to `COC(=O)[C@@H]1[C@H]2C[C@@H]3c4[nH]c5ccccc5c4CCN3C[C@@H]2CC[C@@H]1O`, for which the growth inhibition was 1.5% in experiment [1]; -9.55% in experiment [2]; 13.9% in experiment [3]; 2.15% in experiment [4]; 5.45% in experiment [5]; 1.25% in experiment [6].
Regarding `COC(=O)[C@]1(C)OP(OC)(OC)(OC)O[C@]1(C)C(=O)OC`, the growth inhibition is -3.4% in experiment [1]; -10.2% in experiment [2]; 3.25% in experiment [3]; -40.5% in experiment [4]; -2.15% in experiment [5]; -1.6% in experiment [6].
`Clc1ccc2c(c1)-c1c3c(nn1-c1ccccc1)-c1ccccc1SC3O2` (centres undefined): the growth inhibition in experiment [1] was 23.3%; in experiment [2], 10.6%; in experiment [3], 17.9%; in experiment [4] it was 19.3%; in experiment [5] it was -1.5%; in experiment [6], -13.6%.
As to `O=[N+]([O-])c1ccc(C2NC(c3ccccc3)c3c(ccc4ccccc34)O2)cc1` (centres undefined), the growth inhibition is 41% in experiment [1]; 2.75% in experiment [2]; 23.8% in experiment [3]; -1.35% in experiment [4]; -0.25% in experiment [5]; 4.3% in experiment [6].
For the compound `Nc1c(N=Nc2ccc(-c3ccc(N=Nc4ccc(O)c(C(=O)O)c4)cc3)cc2)cc(S(=O)(=O)O)c2ccccc12`, the growth inhibition in experiment [1] was 91.5% (active); in experiment [2], 96.6% (active); in experiment [3] it was 94.9% (active); in experiment [4], 93.3% (active); in experiment [5], 91% (active); in experiment [6] it was 93.1% (active).
For the compound `Cc1ccc(O)c(O)c1`, the growth inhibition in experiment [1] is 33.9%; in experiment [2], -13.1%; in experiment [3], -6.45%; in experiment [4] it was -8.9%; in experiment [5] it was -20.3%; in experiment [6], 23.9%.
`ClCc1c(Cl)c(Cl)c(CCl)c(Cl)c1Cl`: the growth inhibition is 2.75% in experiment [1]; -10.9% in experiment [2]; 3.1% in experiment [3]; 20.6% in experiment [4]; 12.6% in experiment [5]; -10.1% in experiment [6].

(Values after PubChem BioAssay (NCI).)
